Source: PubChem (National Center for Advancing Translational Sciences (NCATS))
A selection: hits, their analogues and other compounds. The true share with any hit is near 17%.
DT40 TDP1 CPT: DT40-hTDP1 cell growth loss with CPT | AID 686979 | hit rate 12% among 420,000 | Potency, µM (doses to about 46.2 µM), without a hit: top-dose activity change, negative = growth inhibition, hits mostly inhibitors | chicken DT40 Tdp1-/-;hTDP1 cells + 20 nM CPT, ATP luminescence, 48 h; also: % is scaled to controls: 0 for no effect and ±100 for the full control effect; nearly all actives have a fitted effect of over 55% in size
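Cell growth measured by CellTiter-Glo luminescence after a minimum 48 h, 37 C compound exposure with 20 nM CPT in Tdp1-knockout DT40 cells stably expressing hTDP1, seeded 400/well; qHTS titration format.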
HT1080-NT tox: kills 2HG-producing HT-1080-NT fibrosarcoma cells; HT-1080-NT fibrosarcoma viability, CellTiter-Glo ATP luminescence, 48 h; Potency, µM (series often up to 46.1 µM), for inactives: top-dose activity, negative = less viability, actives largely listed as cytotoxic; hit rate 1.6% among 360,000;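 also: NT is the 2HG producing partner of a matched IDH1 knockdown line; 0% = DMSO-treated cells and -100% = media-only wells without cells; nearly all actives have a fitted effect of over 55% in size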
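Compounds were tested in concentration-response format on HT-1080-NT cells for 48 hours at 37 degrees C. Cell viability came from CellTiter-Glo luminescence; curves were classified by r2, response magnitude and activity.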
DT40 TDP1 no CPT: qHTS for Inhibitors of human tyrosyl-DNA phosphodiesterase 1 (TDP1): qHTS in cells in absence of CPT; DT40 Tdp1-/- hTDP1 cells, no CPT, ATP luminescence, 48 h; Potency, µM (highest dose often 46.2 µM), without a hit: top-dose activity change, negative = growth inhibition, actives largely listed as inhibitors; hit rate 15% among 420,000; AID 686978, 2013; also: % is scaled to controls: 0 for no effect and ±100 for the full control effect; nearly all actives have a fitted effect of over 55% in size
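Chicken DT40 Tdp1-/- cells stably complemented with human TDP1 were seeded at 400 cells/well with DMSO in place of 20 nM camptothecin. After compound pinning, cells grew at least 48 hr at 37 °C; viability read by CellTiter-Glo luminescence.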
HT1080 IDH1KD tx: toxicity to HT-1080 IDH1 knockdown cells (counter line); hit rate 2% among 360,000; AID 686971; Potency, µM (titrated, usually from 46.1 µM), without a hit: at the top dose activity, negative = toxicity, hits mostly cytotoxic; HT-1080 IDH1 knockdown viability, ATP luminescence, 48 h;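 also: 0% = DMSO wells and -100% = cell-free medium wells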
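Viability of IDH1-knockdown HT-1080 fibrosarcoma cells was assessed by CellTiter-Glo after 48 h at 37 °C with titrated compound; concentration-effect curves were classified by fit quality and response size.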
HepG2 viability: counter-screen for TGF-b inhibitors: cytotoxicity in HepG2 cells; AID 588856; HepG2 CAGA-GFP viability, ATP luminescence, 18 h; hit rate 0.76% among 410,000; Potency, µM (series often up to 46.1 µM), for inactives: at the top dose activity change, negative = cytotoxicity, hits mostly cytotoxic
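HepG2 CAGA-GFP cells (1000/well, DMEM with 1% FBS) received compound, then TGF-beta at 500 pg/mL final, and were incubated 18 hours at 37 degrees C. Viability was read by CellTiter-Glo luminescence. Media-only wells were set as complete cell-killing and DMSO as no toxicity.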
TGFb inhibitor: inhibitors of TGF-b signaling | HepG2 CAGA-GFP TGF-b/SMAD3 reporter, GFP fluorescence, 18 h; TGF-beta stimulated, 500 pg/mL final | Potency, µM (highest dose often 46.1 µM), for inactives: top-dose activity, negative = inhibition, most hits filed as inhibitors | hit rate 1.2% among 410,000; also: % is scaled to controls: 0 for no effect and ±100 for the full control effect; nearly all actives have a fitted effect of over 65% in size
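First, reporter cells (HEPG2 CAGA-GFP) rested 2 h at 37 degrees C. Next, compounds were pinned in and TGF-beta added to 500 pg/mL final. After 18 h, GFP was imaged per cell and summed per well.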
* marks the source's active call; other numbers are inactive results; ? = inconclusive; nt = no result shown. Calls follow the shape of the dose curve; as a rule, active = well fitted curve in the direction sought with a large enough effect; inconclusive = small, poorly fitted or top-dose-only effect, or another doubt; inactive = no such curve, though single readings can be large; an effect the other way counts as inactive or inconclusive. Potency is read from the fitted curve at half-maximal effect.

SMILES	DT40 TDP1 CPT	HT1080-NT tox	DT40 TDP1 no CPT	HT1080 IDH1KD tx	HepG2 viability	TGFb inhibitor
CC1(C(=O)Nc2ccccc2Cc2ccccc2)CCN1CCc1ccccc1 (configuration not stated)	?	?	?	?	-30%	?
COc1cccc(CN(C)C(=O)C(CCSC)NS(=O)(=O)c2ccc3c(c2)OCCO3)c1OC (configuration not stated)	16µM*	?	13µM*	-16%	-8%	0%
Cc1cccc(C(=O)NNC(=O)c2ccccc2)c1	4%	23%	1%	26%	20%	-2%
Cc1ccc([C@@H]2[C@@H]3C(=O)N(C)C(=O)[C@@H]3[C@]3(C)C(=O)N(Cc4ccc(-c5ccccc5)cc4)CC(=O)N23)o1	?	-10%	-9%	-6%	-17%	-6%
CCOC(=O)N1CCN(S(=O)(=O)c2ccc(C(=O)Nc3sc4c(c3C(=O)OC)CCN(C)C4)cc2)CC1	?	18µM*	?	?	-54%	0%
O=[N+]([O-])c1ccc2nc(-c3ccccc3)n(OCc3ccc(Cl)cc3)c2c1	15µM*	-24%	9.2µM*	-17%	-19%	0%
Cc1cccc(C(=O)Nc2c(C#N)c(C)c(C)n2Cc2ccccc2)c1	?	-10%	16µM*	-6%	2%	?
CC1(C(=O)NCc2ccc(F)c(F)c2)Cc2c(-c3cccc(C(N)=O)c3)ccnc2O1 (configuration not stated)	?	26µM*	?	10µM*	-19%	7%
COc1ccc(CCN=C(N)NS(=O)(=O)c2ccc(F)cc2)cc1	?	-1%	?	-10%	-15%	-12%
O=C(NCCN1CCOCC1)C(=O)NCC1OCCCN1S(=O)(=O)c1cc(F)ccc1F (configuration not stated)	-14%	5%	21%	14%	-6%	-3%
CCCN1CNc2c(c(=O)[nH]c(=S)n2CCc2cc(C)ccc2C)C1	?	4%	13µM*	14%	nt	nt
CCOC(=O)c1cnc(SC)nc1Oc1cccc(NC(=O)c2cccc(Cl)c2Cl)c1	?	15%	?	9%	-25%	0%
CCc1ccc(CNC(=O)c2ccc(-c3nc(CS(=O)(=O)c4ccccc4)c(C)o3)cc2)cc1	15µM*	nt	?	nt	-30%	-19%
O=C(C1CCCCC1)N(Cc1cccnc1)c1nc2c(F)cccc2s1	21µM*	nt	21µM*	nt	-33%	?
CCCn1c(=O)c2sccc2n2c(CCCC(=O)Nc3ccccc3OCC)nnc12	-2%	nt	-10%	nt	3%	41%
CC1(C(=O)Nc2ccc(Cl)c(Cl)c2)CCN1C(=O)Cc1cccc2ccccc12 (configuration not stated)	?	-20%	?	?	-40%	-12%
CCc1cccc(Nc2cnn(C34C[C@@H]5C[C@@H](CC(CC(=O)O)(C5)C3)C4)c(=O)c2Cl)c1	-15%	?	-12%	-12%	-7%	0%
COc1ccc(NC(=O)CSc2nnc(-c3ccncc3)o2)c([N+](=O)[O-])c1	9%	13%	0%	19%	11%	7%
O=C(NC(=S)Nc1ccc(S(=O)(=O)N2CCCCC2)cc1)c1cccs1	26µM*	-8%	18µM*	-5%	-13%	?
C[C@H](CO)N1C[C@H](C)[C@@H](CN(C)Cc2ccc(C(F)(F)F)cc2)OCc2cnnn2CCCC1=O	26µM*	-2%	?	-6%	-29%	-10%
